Compound activity from PubChem.
Pf growth 96h: Primary qHTS for delayed death inhibitors of the malarial parasite plastid, 96 hour incubation. Potency, µM (doses to about 28.7 µM), for the others: at the top dose activity change, negative = inhibition, most hits filed as inhibitors. 320,000 compounds, 6.9% hits. P. falciparum luciferase reporter growth, 96 h; further: potency means the concentration at half of the fitted maximal effect
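Luminescence readout: decreased luciferase signal marks inhibited growth of reporter-expressing P. falciparum in infected red cells (2% hematocrit, 0.05% parasitemia final), exposed to compound two generations (96 h, 37 C, 5% CO2).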
HCV inhibitor: qHTS Assay for Inhibitors of Hepatitis C Virus (HCV); Huh7.5.1 HCVcc-Cre infection, luciferase reporter, 44 h; AID 651820, 2012; Potency, µM (top dose mostly 41.8 µM), without a hit: at the top dose activity change, negative = inhibition, usual class: inhibitors; 340,000 compounds, 3.4% hits; further: potency means the concentration at half of the fitted maximal effect
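Infectious HCVcc-Cre (~0.5 moi) was added to cells just after compound, with cells seeded 4 h earlier at 1,000 per well. Luciferase activity after 44 h culture reported infection; substrate was incubated 15 min at room temperature before reading.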
HCMV inh: qHTS Assay for inhibitors of the human cytomegalovirus (HCMV); activity change, negative = inhibition, % at 57.5 µM; 410,000 compounds, 4.5% hits; HFF cells, HCMV-luciferase reporter, 72 h; active compounds read low; in the data active means activity change below about -60%; inconclusive means no clear call, values can overlap the other calls; inactive means above about -39%
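Two-dose cell screen: HFF monolayers treated with compounds and infected with luciferase-expressing HCMV at 1 PFU/cell, 72 h at 37C, then lysed for luciferase measurement.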
Pf growth 48h: Primary qHTS for delayed death inhibitors of the malarial parasite plastid, 48 hour incubation; P. falciparum luciferase growth in erythrocytes, 48 h; Potency, µM (top dose mostly 28.7 µM), inactives show at the highest dose activity change, negative = inhibition, most hits filed as inhibitors; 310,000 compounds, 5.9% hits; further: potency means the concentration at half of the fitted maximal effect
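Luminescence readout; reporter = integrated firefly luciferase in P. falciparum. RBC culture at 2% hematocrit, 0.1% parasitemia final, 37 C/5% CO2; decreased signal taken as growth inhibition.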
Starred values were filed as active, the others as inactive; i = inactive; ? = inconclusive; / = no result given; ! = not confirmed by another sample; [ ] = dose if it differs, or a comment. Only some compounds are listed: those with a hit (about 13% of all), similar ones and a draw of the others. Unless noted, the call rests on the fitted dose curve; in most records, active means well fitted inhibition curve with a large enough effect; inconclusive means small, poorly fitted or top-dose-only effect, or another doubt; inactive means no such curve, though single readings can be large or run the other way. On the % scale 0 is the no-effect control and ±100 the full control effect.

SMILES | Pf growth 96h | HCV inhibitor | HCMV inh | Pf growth 48h
Oc1ccc(/C=N/NC(=S)Nc2cccnc2)c(O)c1O | ? | -15% | -25 | ?
COc1cc(/C=N\Nc2nc3ccccc3[nH]2)cc(OC)c1OC | ? | ? | 50 | 0.17µM*
CCCNC(=O)COc1coc(CN2CCN(c3ccccc3)CC2)cc1=O | ? | -22% | -24 | 11%
Cc1ccc(NC(=O)c2cc3ccccc3oc2=O)cc1S(=O)(=O)N(C)C | i | -9% | / | 298%
COc1ccc(CNC2CCN(Cc3ccccc3)CC2)cc1 | -3% | ? | 42 | ?
C=CCOc1ccc(CNc2ccc(NC(=O)CCC)cc2)cc1OCC | 12µM* | -14% | -32 | 15µM*
CC(NC(=O)c1cc(COc2ccc3ncccc3c2)on1)c1ccc(F)cc1 (stereo unspecified) | -2% | 2.2µM* | -85* | ?
O=C(CC(C(=O)c1ccccc1)c1ccccc1)c1ccccc1 (stereo unspecified) | / | -26% | -35 | /
CC(C)N1CCN(CCCc2ccccc2)CC1CCO (stereo unspecified) | 13µM* | 6% | -30 | -8%
COc1ccc(C(CNC(=O)COc2ccccc2C)N2CCCCC2)cc1 (stereo unspecified) | ? | 9% | 1 | ?
C=CCN=C1S/C(=C/c2cccc([N+](=O)[O-])c2)C(=O)N1CC=C | ? | ? | -74* | -21%
COc1ccc(C2=NOC(Cn3nc(C(=O)NCC4CC4)cc3-c3ccccc3)C2)cc1 (stereo unspecified) | 9.3µM* | ? | 12 | ?
CCOCc1c(C(=O)Nc2cc(OCC)c(N3CCOCC3)cc2OCC)oc2ccccc12 | ? | 4% | 74 | 35%
Nc1ccn(CC(=O)NCCCc2ccccc2)c(=O)n1 | 27% | -9% | -81* | 21%
CCN(CC)S(=O)(=O)c1ccc(C(=O)NCCSc2c(-c3ccc(F)cc3)[nH]c3ccccc23)cc1 | / | / | -30 | /
CCOC(=O)C[C@@H]1OC[C@H](C(C)C)N1S(=O)(=O)c1ccc(C)cc1 | / | / | -35 | /
CCC(=O)Nc1cc(SCCO)cc([N+](=O)[O-])c1 | 12% | / | 40 | 43%
CCOCCCNC(=O)c1cnc2sc(N3CCCCCC3)nn2c1=O | / | / | -14 | /
COc1cccc(NC(=O)C2CCN(c3nc4ccccc4nc3C(F)(F)F)CC2)c1 | / | / | -16 | /
COc1ccc(OC)c(NC(=O)c2cc3cc4ccc(C)cc4nc3s2)c1 | / | / | -15 | /
S=C(NC1CCCCC1)N1CCN(c2ccccn2)CC1 | 12µM* | -10% | 9 | -14%
CC1(OC(=O)C2CCCC2)C(=O)C=C2C=C(c3ccsc3)N(C3CCCC3)C=C2C1=O (stereo unspecified) | 10µM* | 19% | -6 | ?
Cc1cc(NC(=O)NC(=O)c2ccccc2NC(=O)C(C)N)ccc1Oc1ncc(Br)cn1 (stereo unspecified) | / | -23% | -83* | /
CCn1c(Sc2nc(C)nc3scc(-c4cccs4)c23)n[nH]c1=O | 7.4µM* | ? | ? | ?
Cc1nc(N)nc(N)c1/C=C/C(C)(C)c1ccc(Cl)cc1 | -78% | ? | -109* | -90%
SMILES | Pf growth 96h | HCV inhibitor | HCMV inh | Pf growth 48h
Cc1ccc(OC(C)C(=O)Nc2cc(C)on2)cc1 (stereo unspecified) | 4.7µM* | 16% | 13 | 15%
Cc1ccc(OCCCCN(C)Cc2ccccc2)c(Br)c1 | 44% | ? | 44 | ?
Cc1ccc(-c2c[n+](CC(=O)Nc3nc(-c4ccccc4)cs3)c3n2CCC3)cc1 | ? | 6.3µM* | 17 | ?
CCOC(=O)N1CCN(C(=O)C2CCCN(S(=O)(=O)c3cc(C)ccc3OC)C2)CC1 (stereo unspecified) | / | 6% | 20 | ?
CCCNC(=O)COc1coc(CN2CCN(c3cccc(Cl)c3)CC2)cc1=O | 10µM* | -6% | -1 | -16%
CCc1nc2ccc(C(=O)Nc3cccc(NS(C)(=O)=O)c3)cn2c1N(CC)Cc1cccc(Br)c1 | / | / | -17 | /
Cc1cccc(N2CCN(C(=O)CCC(=O)N3CC(C)Oc4ccc(C)cc43)CC2C)c1 (stereo unspecified) | -1% | ? | -15 | 13µM*
COc1cc2c3nnc(-c4ccc(F)cc4)c-3cn(Cc3ccccc3F)c2cc1OC | 0.74µM* | ? | -89* | 0.37µM*
COc1cc2c(cc1OC)-c1c(OC)c(OC)cc3ccnc(c13)C2=O | ? | ? | -95* | ?
Cc1ccccc1C(=O)O/N=C(\N)c1ccccc1 | 4% | ? | 85 | 6%[0.00184 µM]
O=C(Nc1cc(Cl)cc(Cl)c1)c1cccc(OC(F)F)c1 | ? | ? | -75* | /
CCOc1ccc(-n2c(C)cc(/C=N/N(C)C)c2C)cc1 | ? | ? | -36 | ?
COc1ccccc1-c1nn(CCC(=O)Nc2ccc(C)cc2)c2nc(C)cc(C)c12 | / | / | 20 | /
Cc1nc(NC(=O)c2ccccc2)sc1C1(C)CC(c2c(Cl)cccc2Cl)=NO1 (stereo unspecified) | ? | -4%[8.37 µM] | -31 | 13µM*
O=C(CCN1C(=O)S/C(=C\c2ccc(Cl)cc2)C1=O)Nc1ccc(C(=O)O)cc1 | 13% | 18% | 23 | -13%
CC(C)C(NC(=O)C(CC(=O)O)NC(=O)C(CCCCN)NC(=O)C(N)CCCN=C(N)N)C(=O)NC(Cc1ccc(O)cc1)C(=O)O (stereo unspecified) | 1.5µM* | / | / | -1%
COc1ccc(/C=C/C(=O)c2ccc(OC)cc2OC)c(OC)c1 | 3.7µM* | ? | -76* | ?
COc1ccc(-c2cc(C(=O)Nc3ccccc3SC)no2)cc1 | 0% | -12% | -12 | 25%
COc1ccccc1N(C)S(=O)(=O)c1ccc(C(=O)Nc2nccs2)cc1 | ? | 11µM* | ? | 15µM*
Cc1cc(N2CCOCC2)nc2cc(O)ccc12 | 5% | 4% | 51 | 108%
COc1ccc(-c2cnc(C)o2)cc1S(=O)(=O)Nc1ccc(OC(F)(F)F)cc1 | / | / | -7 | /
COC(=O)Nc1nc2ccc(SC(C)C)cc2[nH]1 | 39% | ? | -82* | 60%
FC(F)(F)C(F)(F)C(F)(F)C(F)(F)C(F)(F)C(F)(F)F | -4% | / | / | 0%
C/C=C(\C)C(=O)NCCN1C2=NC[C@H](C)N2C[C@@H]1Cc1ccc(OC)cc1 | 63% | 10% | -16 | 46%
Cc1[nH]nc2nc(SCC(=O)NCC3CCCO3)n(-c3ccc(Br)cc3)c(=N)c12 (stereo unspecified) | 40% | -14% | 6 | 10µM*
COc1cc(-c2c(C#N)c(N)nc3c2c(C)nn3-c2ccc(C)c(C)c2)cc(OC)c1OC | -22%[5.75 µM] | ? | 136 | 4.7µM*
